# About 13,000 (27%) of roughly 48,000 compounds showed an effect of 50% or more. The list shows a part of the results.
# Test system: Wolbachia pipientis
# Assay: Anti-Wolbachia Cell-Based Screen
# Assay type: functional
# Parameters: scale not given: in the data most compounds retested in dose-response had high values
# Settings: 5 µM
row,Structure (SMILES),Percent Effect
1,CCOc1ncccc1CNc1cc(COC)ncn1,-5.284%
2,CCS(=O)(=O)N1C[C@H]2CCC[C@@]2(COc2ccccn2)C1.O=C(O)C(F)(F)F,18.76%
3,CC(C)CN1CCS(=O)(=O)[C@@H]2CCN(S(=O)(=O)C3CC3)CC[C@@H]21.O=C(O)C(F)(F)F,4.008%
4,COCCc1noc(CN2CCCC2Cn2nc(C)cc2C)n1 (centres undefined),100.2%
5,CC(C(=O)N1CCc2sccc2C1)N1CCC(N2CCCC2)CC1 (centres undefined),-24.52%
6,CCCc1cc(=O)[nH]c2nnc(SCC(=O)NC(C)(C)C)n12,7.571%
7,CCC(c1nc(C(C)C)nn1-c1ccncc1C)n1cccn1 (centres undefined),-1.289%
8,CSc1cc2c(cc1NC(=O)NCCn1ccnc1)OCCO2,8.638%
9,CNS(=O)(=O)CC(=O)NC(C)Cc1ccc(-c2ccccc2)cc1 (centres undefined),-4.402%
10,CC(=O)N(C)c1nc(CN2CCCC2Cn2cncn2)cs1 (centres undefined),102%
11,CN(Cc1ccco1)Cc1cncc2c1CCN(Cc1ccoc1)C2.Cl.Cl.Cl,96.91%
12,Cc1nn(C)cc1CN(C)Cc1cc2c(cc1OC(F)F)OCO2,5.231%
13,Cc1nc(CN(C)C(=O)c2ccc(Cn3cnnn3)cc2)cs1,-19.39%
14,Cc1noc(C)c1C(=O)N1CCC2(CC1)CC(Oc1ccccc1)CO2 (centres undefined),-6.513%
15,O=C(CCCc1cccs1)N1CCC(N2CCNC2=O)CC1,94.13%
16,CC(C)c1nc(CN(C)C(=O)CNS(=O)(=O)c2cccs2)no1,-26.42%
17,CNC(=O)CS(=O)(=O)NC1CCC(C)CC1 (centres undefined),97.23%
18,Cc1cnccc1CN(C)C(=O)c1cccc(CCC(C)(C)O)c1,0.1694%
19,CN1CCCC(N2CCN(c3nc4ccccn4c3C#N)CC2)C1 (centres undefined),6.11%
20,CCN1CC2(CC1=O)CN(C(=O)NC(C)C)CCN(C(=O)C(C)C)C2 (centres undefined),117.3%
21,CCC1=N[C@@]2(CC[C@@H]3CN(S(=O)(=O)CC)C[C@@H]32)C(=O)N1CC,5.096%
22,CN(C1CCCCC1)S(=O)(=O)NC1CCN(c2ncccn2)CC1,-8.607%
23,Cc1nc(N(C)C2CCCCC2)ncc1C(C)NC(=O)c1cccnc1 (centres undefined),7.363%
24,COC(=O)c1cccc(S(=O)(=O)NC(=O)CC2CCCC2)c1,1.549%
25,O=C(c1ccnnc1)N1C[C@@H](OCC2CCOCC2)[C@H]2OCCC[C@H]21,-2.354%

row,Structure (SMILES),Percent Effect
1,Cc1noc(C2CCC3(CCN(C(=O)c4ncccn4)CC3)O2)n1 (centres undefined),110.9%
2,CN(C)CCNc1cc(-c2ncccc2Cl)c2cc[nH]c2n1,-5.947%
3,Cn1ccnc1CN(CCCO)CC(F)(F)F,-6.784%
4,CC(=O)NC1CCN(c2ncnc3c2c(C)nn3C)C1 (centres undefined),-10.72%
5,CCc1nc(N2CCCC(CCCOC)(C(=O)O)C2)ncc1C (centres undefined),-7.437%
6,Cc1nnc(C(C)N2CCCN(Cc3ccc(C#N)cc3)CC2)o1 (centres undefined),105.5%
7,COCc1cn(CC2CCN(Cc3cc(C)[nH]n3)CC2)nn1,114.7%
8,CC(c1ccc(C(F)(F)F)cc1)N1CCN(CCS(C)(=O)=O)CC1 (centres undefined),-14.82%
9,CN1CCC2(CC1)CN(CC1CC1)CC21CCNC1=O.O=C(O)C(F)(F)F.O=C(O)C(F)(F)F (centres undefined),-40.68%
10,Cc1c(F)cc(C(=O)O)cc1S(=O)(=O)Nc1ccc2c(c1)OCCO2,-12.89%
11,O=C(CSCC1CC1)N1CCC2(CCCN(C3CCOCC3)C2=O)C1 (centres undefined),90.41%
12,COCCS(=O)(=O)NCC(C)c1cccc(C)c1 (centres undefined),-6.365%
13,COC(=O)c1cc(NS(=O)(=O)c2cn(C)cn2)c(F)cc1F,-3.496%
14,CCC(C)Oc1ccc(CNCCNC(C)=O)cc1OC (centres undefined),123.2%
15,CCS(=O)(=O)NC1CCCN(c2cc(C)ccc2F)C1=O (centres undefined),-7.776%
16,O=C(CCc1ccccc1)N1CCC(N2CCNC2=O)CC1,0.2283%
17,O=C1NCC2(CCCN(Cc3ccc(Cl)s3)C2)Oc2ccccc21 (centres undefined),7.994%
18,CC(C)OC[C@H]1CCC[C@]12CN(S(=O)(=O)C1CC1)CCO2,-22.82%
19,CN1CCC2(CCN(CC3CC3)CC2)C1=O.O=C(O)C(F)(F)F,-0.5297%
20,O=C1CC[C@H]2CN(C3CCOCC3)CC[C@H]2N1CCC1=CCCCC1,14.62%
21,O=C(O)C(F)(F)F.O=C(c1ccccc1-c1ccccc1)N1C[C@@H]2CNC[C@]2(C(=O)O)C1,7.106%
22,Cc1occc1C(=O)N1CCn2c(Cn3cncn3)cnc2C1C (centres undefined),120.5%
23,CCn1nc(C)c(-c2cncn2CCN(C)C2CCCC2)c1C.Cl,94.51%
24,Cc1ncncc1C(=O)N1CCCN(Cc2cnn(C(C)C)c2)CC1,-23.75%
25,CC(C)NC(=O)NCc1ccnc(N(C)C)n1,-10.55%

row,Structure (SMILES),Percent Effect
1,CC(C)c1nc(C2CCCN2c2ncc(C(N)=O)cc2Cl)no1 (centres undefined),-26.86%
2,CCC(=O)N1CCN(c2cc(N(C)C)cnn2)CC1,6.449%
3,O=C(c1ccc2nccnc2c1)N1C[C@@H](CN2CCCC2)[C@@H](CO)C1,-11.65%
4,CN(C)C(=O)CO[C@@H]1CC[C@H]2[C@H]1OCCN2c1ncc(F)cn1.O=C(O)C(F)(F)F,112.4%
5,COCC(=O)N1CCC2(CC(C(=O)NCc3cccnc3)=NO2)C1 (centres undefined),-9.027%
6,CCS(=O)(=O)CCNC(=O)[C@@]12CNC[C@@H]1CN(C1CCCC1)C2,17.06%
7,CN1CCN(Cc2cnc3n2CCN(CCc2ccccc2)C3)CC1.O=C(O)C(F)(F)F.O=C(O)C(F)(F)F.O=C(O)C(F)(F)F,127%
8,COCCN1CCOCC12CCN(c1nccs1)CC2.O=C(O)C(F)(F)F,44.08%
9,CC(C)CNC(=O)CN(Cc1ccc(F)cc1)S(C)(=O)=O,96.65%
10,CC(c1cccnc1)N1CCN(CCc2ccccn2)CC1 (centres undefined),-1.072%
11,Cc1nc(O)cc([C@@H]2CN(S(=O)(=O)N(C)C)C[C@H]2c2ccccc2F)n1,136.9%
12,CCN(CC)CC(=O)Nc1ccc(-n2ccc(C(N)=O)n2)cc1,-9.684%
13,CS(=O)(=O)N1CCC(Nc2ccnc3ccc(Cl)cc23)CC1,-4.778%
14,CNC(=O)[C@@]12CCC3(CCN(C(=O)COC)CC3)[C@@H]1CN(S(C)(=O)=O)C2,102.3%
15,CCn1nnnc1-c1cccc(NC(=O)COC2CCCC2)c1,5.943%
16,O=C(CCC1CC1)N1C[C@@H](CN2CCCC2)[C@@H](CO)C1,-10.86%
17,O=C(NC1CCC1)C1CCC2(CN(C(=O)c3ccco3)C2)O1 (centres undefined),-15.31%
18,Cc1cc(CN2CC[C@@H]3[C@@H](CCC(=O)N3CCc3c[nH]cn3)C2)oc1C,-14.05%
19,Cc1cnc(CN(C)C2CCN(Cc3nc4ccccc4n3C)C2)o1 (centres undefined),4.653%
20,CN(C)CC1CCN(Cc2nccn2CC(F)(F)F)CC1,2.033%
21,O=S(=O)(C1CC1)N1CCC2(CCCN(c3ncc(F)cn3)C2)C1 (centres undefined),-1.558%
22,CCc1ccccc1NC(=O)NCc1nnc(SC)n1C,130.1%
23,Cc1nn(C)c(C)c1CCC(=O)Nc1cn(C)c(=O)n(C)c1=O,-11.84%
24,Cc1cnn(C2(C(=O)O)CCN(c3ccnc4cc(Cl)ccc34)CC2)c1,-21.78%
25,CC(C)CN1CCS(=O)(=O)[C@@H]2CCN(S(=O)(=O)N(C)C)CC[C@@H]21.O=C(O)C(F)(F)F,-16.7%

row,Structure (SMILES),Percent Effect
1,NC(=O)c1ccc(CNC(=O)NCc2cc[nH]n2)cc1,0.637%
2,Cc1ccc2nc(C(=O)N3CC(c4cccnc4)C3)cn2c1,95.05%
3,CC(=O)N1CCN(Cc2cccc3c2sc2ccccc23)CC(O)C1 (centres undefined),-0.8612%
4,COCCOC1CCN(C(C(=O)O)c2c(Cl)cccc2OC)CC1 (centres undefined),87.97%
5,Cc1ccc(-c2cc(N)c(=O)n(C(C)C(=O)NC(C)C)n2)o1 (centres undefined),115.3%
6,CCN(CC)C(=O)[C@@H]1C[C@H](NC(=O)c2cccn2C(C)C)CN1C,0.9655%
7,Cc1noc(C)c1CCC(=O)N(C)C(C)c1cccs1 (centres undefined),-6.492%
8,CCC1=N[C@@]2(CC[C@@H]3CN(S(=O)(=O)CC(C)C)C[C@@H]32)C(=O)N1C,-2.639%
9,Cc1cc(C(=O)NCc2csc(N(C)C)n2)c2ccc(C)c(C)c2n1,2.506%
10,CN1CCC(N(C)C[C@H]2CC[C@@H](Cc3ccc4c(cnn4C)c3)O2)CC1,-7.23%
11,CCS(=O)(=O)N1CCC2(CC1)CC1(CCN(CCOC)CC1)C(=O)N2C.O=C(O)C(F)(F)F,-5.19%
12,CC(O)CN1CCN(C(=O)c2ccn(-c3cccc(Cl)c3)n2)CC1 (centres undefined),1.72%
13,Cc1cccc(C(=O)N2CCN(S(C)(=O)=O)[C@@H](C)C2)c1C,-0.07044%
14,COc1ccccc1CN1CCCC(Cc2nccnc2N)C1 (centres undefined),104.1%
15,C1CC(N2C[C@@H]3COC[C@]3(COCC3CCOCC3)C2)C1.O=C(O)C(F)(F)F,101.5%
16,CCCS(=O)(=O)NC(=O)c1sc(C2CCCC2)nc1C,-2.065%
17,O=C(NCc1ccco1)c1cccc(CN2CCCC2CO)c1 (centres undefined),-23.86%
18,CC(C)C(=O)N1CCC2(CC1)[C@@H]1CN(C(=O)N(C)C)C[C@@H]1C(=O)N2C,11.68%
19,CN1C(=O)CC(c2ccccc2)C12CCN(c1ncc(F)cn1)CC2 (centres undefined),11.07%
20,Cc1cccc(N2CC[C@H]3[C@H]2CCN3C(=O)c2cnn(C)c2)n1,8.202%
21,Cn1ccnc1CCNC(=O)C1CCCN(Cc2cccc(F)c2)C1 (centres undefined),-2.372%
22,CN1CCCc2cc(CNC(=O)c3ccc(-n4cnnc4)cc3)ccc21,119.3%
23,CN(C)Cc1nnc(C2CCN(c3ncccn3)CC2)n1C1CC1,-3.805%
24,Oc1ccc2oc3c(c2c1CN1CCOCC1)CCCC3,6.402%
